PubChem BioAssay AID687001 (Broad Institute, 2013)
Results with a measured potency or affinity are listed apart. Active and inactive are the calls of the source.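 How the source made its calls: active means signal-lowering compounds whose fitted half-maximal concentration is at or below twice the top tested dose in every run; inconclusive means runs disagree, flat 30 to 70% inhibition, or poor curve fit; inactive means the rest.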

Molecular target: Protein S100-A4 (Homo sapiens) (UniProt P26447)
Assay: human S100A4 peptide interaction inhibition curves – biochemical, fluorescence polarization, cherry-picked hits, dose response (AID 687001)
Conditions: FP, S100A4/TAMRA-myosin IIA peptide binding; series mostly up to 11 µM

Sequence of Protein S100-A4 (Homo sapiens) (P26447 whole entry, looked up): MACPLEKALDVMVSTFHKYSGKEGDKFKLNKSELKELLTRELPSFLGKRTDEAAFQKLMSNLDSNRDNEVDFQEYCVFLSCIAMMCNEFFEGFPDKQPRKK

outcome, inactive:
CO[C@H]1CC[C@H]2CCOc3c(C#N)cccc3C(=O)N(C)C[C@H](c3ccccc3)CC(=O)N(C)C[C@H]1O2, Cc1noc(C)c1NC(=O)N(C)C[C@H]1OCCCC[C@H](C)Oc2ccc(NS(=O)(=O)c3ccc(F)cc3)cc2C(=O)N([C@H](C)CO)C[C@@H]1C, COc1ccc(C(=O)OCc2nnc(-c3ccccc3)o2)cc1S(=O)(=O)N1CCOCC1, CCOC(=O)[C@]12CCC=C1N(Cc1ccc3c(c1)OCO3)C(=O)[C@H](CC(=O)NCc1cccc(C(F)(F)F)c1)C2, COc1ccc2c(c1)CCC/C2=N\Nc1nc(C(=O)NN)cs1, CCOc1ccc(S(=O)(=O)N2CCCC(C(=O)NCC3CCCO3)C2)cc1Cl (centres undefined), C[C@H]1CN([C@@H](C)CO)C(=O)CCCn2nncc2CO[C@H]1CN(C)S(=O)(=O)c1ccc2c(c1)OCCCO2, COc1ccc(C2SCCN2S(=O)(=O)c2ccc(F)cc2)cc1OC (centres undefined), CCCC(=O)Nc1ccc2c(c1)OC[C@H](C)NC[C@H](C)[C@H](OC)CN(C)C2=O, COc1ccc(CN(C)C[C@H]2OCCCC[C@@H](C)Oc3ccc(NC(=O)Nc4ccc5c(c4)OCO5)cc3C(=O)N([C@H](C)CO)C[C@H]2C)cc1, CCOc1ccc(N(CC(=O)NCCOc2ccccc2OC)S(=O)(=O)c2ccccc2)cc1, Cc1c(C(=O)NCc2cccc([N+](=O)[O-])c2)sc(=O)n1Cc1cccc(F)c1, C[C@@H]1CN([C@H](C)CO)C(=O)c2cccc(NC(=O)C3CCCCC3)c2O[C@@H]1CN(C)Cc1ccc(Oc2ccccc2)cc1, COC(=O)C[C@H]1CC[C@@H](NC(=O)Nc2cccc(OC)c2)[C@@H](CO)O1, Cc1cc(Br)ccc1NC(=O)CN(C)C(=O)c1ccc(-n2cncn2)c([N+](=O)[O-])c1, C[C@@H]1CN([C@H](C)CO)C(=O)c2ccccc2-c2ccccc2CO[C@H]1CN(C)C(=O)Oc1ccccc1, CCc1ccc(C(=O)NNC(=O)c2cccc(N3C(=O)CCC3=O)c2)cc1, O=C(N[C@H]1CC[C@@H](CCNS(=O)(=O)Cc2ccccc2)O[C@H]1CO)c1ccccc1F, CNC[C@H]1OCCCC[C@@H](C)Oc2ccc(NC(=O)C3CCCCC3)cc2C(=O)N([C@@H](C)CO)C[C@@H]1C, CCOC(=O)[C@]12CCC=C1N(Cc1cccc3ccccc13)C(=O)[C@H](CC(=O)N1CCOCC1)C2, Cc1ccc(C)c(N2CCN(S(=O)(=O)c3c(C)[nH]c(C)c3C(=O)N3CCCCC3)CC2)c1, Cc1onc(-c2ccccc2Cl)c1C(=O)N1CCCC1, C[C@@H]1CN([C@H](C)CO)C(=O)c2cc(C#CC3CC3)cnc2O[C@@H]1CN(C)S(C)(=O)=O, O=C(Nc1ccccc1F)N1C[C@@H]2[C@H](c3ccccc31)[C@@H](CO)N2C(=O)C1CCCC1, Cc1ccc(S(=O)(=O)N[C@H]2C=C[C@@H](CC(=O)NC3CCCCC3)O[C@@H]2CO)cc1, C[C@@H]1CCCCO[C@H](CN(C)S(=O)(=O)c2ccc(Cl)cc2)[C@@H](C)CN([C@@H](C)CO)C(=O)c2cc(NS(=O)(=O)c3ccc(F)cc3)ccc2O1, COc1ccc(NC(=O)Nc2ccc3c(c2)CC(=O)N([C@@H](C)CO)C[C@@H](C)[C@H](CN(C)Cc2ccccc2)O3)cc1, COc1ccc(Cl)cc1Cn1c(C)c(C(=O)NCc2ccc(C#N)cc2)sc1=O, O=C(c1cnn(C(=O)c2ccco2)c1)c1cc(Cl)cc(Cl)c1O, Cc1ccccc1NC(=O)C1CCN(S(=O)(=O)c2ccc3c(c2)NC(=O)C(C)S3)CC1 (centres undefined), CCOC(=O)c1c(S(=O)(=O)N2CCCC(C(=O)Nc3ccc(C)cn3)C2)c(C)n(C)c1C (centres undefined), CC(C)CC#Cc1ccc2c(c1)O[C@@H](CN(C)C(=O)Nc1ccccc1)[C@@H](C)CN([C@H](C)CO)S2(=O)=O, COc1ccc(CN(C)C[C@H]2Oc3c(NC(=O)Nc4ccccc4)cccc3C(=O)N([C@@H](C)CO)C[C@@H]2C)cc1, CN(C)Cc1cn(CC[C@H]2CC[C@H](NC(=O)Cc3cccnc3)[C@H](CO)O2)nn1, COC(=O)c1c(NC(=O)CN(C)CC(=O)Nc2ccc(C)cc2)sc2c1CCC(C)C2 (centres undefined), O=C(OCC(=O)N1CCCC1=O)c1ccc(Cl)cc1[N+](=O)[O-], Cc1noc(C)c1NC(=O)Nc1ccc2c(c1)C(=O)N([C@H](C)CO)C[C@@H](C)[C@@H](CN(C)S(=O)(=O)c1ccc(Cl)cc1)OCCCC[C@H](C)O2, CCOC(=O)C1(C)CCN1C(=O)c1csnn1 (centres undefined), COC(=O)c1sccc1NC(=O)Nc1ccc(C)c(C)c1
